Bioassay records from PubChem BioAssay.
PP1 inh = PP1-alpha phosphatase inhibitors, primary screen, counter-screen for PP5 inhibitor project, biochemical, fluorescence, OMFP substrate, single point; purified PP1alpha; inhibition, % at 6.7 µM; hit rate 0.9% among 320,000; AID 2235, 2010;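 active means inhibition above the mean inhibition of all tested compounds plus 3 SD, computed separately for each screening campaign, cut at about 15% in these data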
PP5 inh = PP5 phosphatase inhibitors, primary screen, biochemical, fluorescence; Serine/threonine-protein phosphatase 5 (Homo sapiens), P53041; purified PP5c, OMFP substrate fluorescence; inhibition, % at 6.7 µM; hit rate 0.18% among 320,000; AID 1987, 2009;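 active means inhibition above the campaign's mean inhibition across all tested compounds plus 3 SD, cut at about 9.5% in these data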;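 further: 0% = DMSO only and 100% = 100 µM cantharidin control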
Target sequence (P53041 whole entry, looked up): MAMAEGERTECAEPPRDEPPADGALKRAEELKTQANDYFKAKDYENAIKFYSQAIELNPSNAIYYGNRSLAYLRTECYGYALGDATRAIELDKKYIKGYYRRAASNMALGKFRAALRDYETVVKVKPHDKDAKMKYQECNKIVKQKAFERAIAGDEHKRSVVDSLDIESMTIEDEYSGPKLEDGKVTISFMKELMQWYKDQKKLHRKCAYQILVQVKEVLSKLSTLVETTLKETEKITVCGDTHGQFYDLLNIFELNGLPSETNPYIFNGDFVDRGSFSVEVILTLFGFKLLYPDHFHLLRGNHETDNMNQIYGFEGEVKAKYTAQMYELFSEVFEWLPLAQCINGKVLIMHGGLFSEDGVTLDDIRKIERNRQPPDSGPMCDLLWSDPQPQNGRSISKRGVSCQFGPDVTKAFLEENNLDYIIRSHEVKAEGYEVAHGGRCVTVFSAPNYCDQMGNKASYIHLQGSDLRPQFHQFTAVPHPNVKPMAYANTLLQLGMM
HIF act = HIF pathway transcriptional activators, primary screen, cell-based, U2OS HRE-luciferase, luminescence. U2OS HRE-luciferase reporter; normalized: DMSO 0%, desferrioxamine 100%. activation, % at 7.5 µM (by protocol). hit rate 0.32% among 300,000. AID 1910, 2009;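 active means mean activation of at least 10% of the iron chelator positive control signal, with at least half of replicates also reaching 10%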
Dyrk1A ADPGlo = rat Dyrk1A kinase inhibitors, primary screen, biochemical, single point, plate reader; Dual specificity tyrosine-phosphorylation-regulated kinase 1A (Rattus norvegicus), Q63470; ADP-Glo luminescence, NFATc1 peptide; inhibition, % at 12.5 µM; hit rate 0.43% among 310,000; in the data active means inhibition above about 50%;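 further: plate controls were vehicle with enzyme for no effect and no enzyme for full effect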
STK33 kinase inh = inhibitors of purified STK33 kinase, primary screen, biochemical, ADP-Glo luminescence, homogeneous, cell-free; inhibition, % at 10 µM; MBP phosphorylation; Serine/threonine-protein kinase 33 (Homo sapiens), Q9BYT3; hit rate 0.073% among 320,000;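 active means inhibition at or above 25%, using the most active replicate where run in duplicate; inactive means inhibition below 25%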
An asterisk follows results filed as active; . = no result shown. This is a sample that favours compounds with a hit; in the whole collection about 1.5% have one here.

SMILES	PP1 inh	PP5 inh	HIF act	Dyrk1A ADPGlo	STK33 kinase inh
Cc1ccc(OCCN(C)C(=O)C2CCC(=O)N(CCCN3CCCC3=O)C2)cc1 (stereo not drawn)	-1	-2	0	1	1
Cc1cc(NC(=O)CCCS(=O)(=O)c2nc(-c3cccs3)cc(C(F)(F)F)n2)no1	-1	3	13*	2	2
O=C(Nc1ccccc1N1CCN(C(=O)c2ccc(Cl)cc2)CC1)c1ccc(Br)cc1	16*	2	-1	1	-1
Cc1ccccc1NC(=O)CN(C)S(=O)(=O)c1ccc(-c2ccc(=O)[nH]n2)s1	-3	2	519*	.	-1
Cc1noc(NS(=O)(=O)c2ccc(NC(=O)c3cc4ccccc4o3)cc2)c1C	.	.	.	25	1
Cn1c(=O)c2c(nc(Br)n2C/C=N/NC(N)=S)n(C)c1=O	-4	-2	0	.	-1
Cc1cc(=O)n2[nH]c(-c3ccc(F)cc3)cc2n1	-4	2	1	4	3
C=CC(=O)Nc1ccc(CN2C(=O)N(c3c(Cl)c(OC)cc(OC)c3Cl)Cc3cnc(NCCCCN(CC)CC)nc32)cc1	.	.	.	16	80*
CC1=C(C(=O)OC(C)C)C(c2cn(-c3ccccc3)nc2-c2cccs2)NC(=O)N1 (stereo not drawn)	4	5	-1	0	-3
CCCc1[nH]nc2c1C(c1ccoc1)C(C#N)=C(N)O2 (stereo not drawn)	1	1	198*	-2	1
Fc1ccc(-c2csc(-c3cccnc3)n2)cc1F	0	0	4	4	-1
O=C(OCCN1C(=O)c2cccc3c(N4CCOCC4)ccc(c23)C1=O)c1ccc(Cl)cc1	-3	-1	12*	-1	-1
COc1ccc(C(CNC(=O)c2cc(S(=O)(=O)N3CCCC3)ccc2Cl)N2CCCC2)cc1 (stereo not drawn)	-3	1	.	6	0
CCOC(=O)c1c(C)[nH]c(C(=O)OCC(=O)NCc2ccccc2)c1C	.	.	.	-6	-1
CCOc1cc(/C=C(\C#N)C(=O)Nc2cccc(C(=O)O)c2)cc(Br)c1OC(=O)c1ccc(OC)cc1	17*	-4	0	-2	1
CCc1ccc2nc(N3CCN(C(=O)C(C)(C)C)CC3)sc2c1	-1	-1	5	7	0
O=C(O)c1cccc(Nc2nc(-c3cccnc3)nc3ccccc23)c1	1	-1	0	17	32*
Nc1cc(C(=O)O)c(N)c2c1C(=O)c1ccccc1C2=O	5	3	-1	8	77*
CC(C)CN(C(=O)c1ccc(F)cc1F)c1c(N)n(CC(C)C)c(=O)[nH]c1=O	3	2	0	0	-3
CN(c1ccccc1)c1cc(Br)nc(Br)c1	-3	0	0	-3	-2
Cc1cccc(N2CCN(C(=O)c3ccoc3C)CC2)c1C	2	0	2	3	-1
COC1(NC(=O)c2ccccc2)C(C)=CC(=O)C=C1C	3	3	0	3	-3
NC(=O)C1CCCN(Cc2c(C(=O)N3CCc4ccccc4C3)nc3ccc(Cl)cn23)C1 (stereo not drawn)	1	1	11*	1	0
O=C(C1=C(O)C(=O)N(CCN2CCOCC2)C1c1ccc(F)cc1)c1cc2ccccc2o1 (stereo not drawn)	7	-1	.	-6	1
COc1cc(O)c(/C=N/NC(=O)c2ccncc2)c(OC)c1[N+](=O)[O-]	-1	0	-1	-3	0
SMILES	PP1 inh	PP5 inh	HIF act	Dyrk1A ADPGlo	STK33 kinase inh
CCCCC1=CC2=C(c3ccco3)C(=O)C(C)(OC(=O)c3ccc(OC)cc3)C(=O)C2=CN1Cc1ccc2c(c1)OCO2 (stereo not drawn)	24*	2	0	-3	-1
CC(C)N1C(=O)CCN(C=O)c2ccccc21	-6	-1	-1	-1	0
O=C(Nc1ccc(Br)cc1)C1OCCc2ccccc21 (stereo not drawn)	-4	3	.	-2	0
Cc1cc(=O)[nH]c(N/N=C/c2ccccn2)n1	0	1	40*	-1	-1
O=C(O)CCn1cc(/C=C\C(=O)c2ccc(Cl)cc2)c(-c2cccc(Br)c2)n1	7	1	0	-9	15
CN1CCCC1CCNc1ccc2sc3ccccc3c(=O)c2c1 (stereo not drawn)	-1	-4	2	43	44*
CCCCC1=CC2=C(c3ccco3)C(=O)C(C)(OC(=O)c3ccc(OC)cc3)C(=O)C2=CN1Cc1ccccc1 (stereo not drawn)	13	0	-1	-11	-1
O=C(Nc1ccc2c(c1)N(S(=O)(=O)c1cccs1)CCC2)c1c(F)cccc1Cl	-8	1	-1	-2	0
CCOC(=O)CNC(=O)COc1coc(CN2CCN(c3ccc(F)cc3)CC2)cc1=O	-2	-3	0	5	0
COc1ccc2cc(C(C)C(=O)N3CCC(C(N)=O)CC3)ccc2c1 (stereo not drawn)	1	-2	28*	-5	3
O=C(NCc1ccncc1)C(=O)N/N=C/c1ccccc1OCc1ccccc1	0	4	2	-5	-1
COc1ccc(N2CCN(C(=O)CN(C)S(=O)(=O)c3cc(C)ccc3OC)CC2)cc1	-1	2	465*	-7	0
CCOC(=O)Nc1ccc2c(CNC(C)c3ccccc3OC)cc(=O)oc2c1 (stereo not drawn)	0	0	1	0	-4
Cc1c(NS(=O)(=O)c2ccc(N)cc2)c(=O)n(-c2ccccc2)n1C	2	-2	-1	-1	-3
O=C(Nc1ccc([N+](=O)[O-])cc1)c1cc(Cl)sc1Cl	-2	-1	1	-2	1
O=[N+]([O-])c1cc(Cl)cc(/C=N\Nc2ccccn2)c1O	-4	1	21*	7	0
CCN(CC)CC(=O)NCC1(c2ccccc2)CCCC1	-7	-3	-1	27	-1
CCCCNC(=S)Nc1cccc(S(=O)(=O)NC2=NCCC2)c1	16*	-1	-1	12	-1
Cc1ccc(CNC(=O)C2CCN(S(=O)(=O)N3CCC4(CC3)OCCO4)CC2)cc1	-4	4	3	0	-1
Cc1ccc(C2C(C(=O)c3cc4ccccc4o3)=C(O)C(=O)N2c2cc(C)on2)cc1 (stereo not drawn)	22*	-1	0	-2	-2
O=C(Nc1ccc(Cl)cc1)[C@@H]1[C@@H]2C(=O)N(c3ccc4ccccc4c3)C(=O)[C@@H]2[C@H]2C=CC=NN21	15*	2	0	-2	0
O=C(c1cc2sccc2n1Cc1ccc(F)cc1)N1CCN(c2nc3ccccc3s2)CC1	17*	3	-1	-4	-1
CC1CCC(NC(=O)CCNC(=O)c2ccccc2)CC1 (stereo not drawn)	-1	0	0	2	-1
ON=C1c2cc(OCCN3CCCCC3)ccc2-c2ccc(OCCN3CCCCC3)cc21	-3	0	16*	6	1
